# According to PubChem BioAssay:
# Inconclusive results are not listed. Active and inactive are the calls of the source. Unless noted, the rule behind the calls is not given here.
# How the values were obtained:
# [1] = yeast TOR pathway RPL19A-GFP modulators, primary screen, cell-based, S. cerevisiae, multiplex flow cytometry (AID 1862; in the data active = percent of DMSO control GFP below about 86%;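 note: lower values mimic rapamycin by blocking the RPL19A rise seen in DMSO cells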); settings: S. cerevisiae RPL19A-GFP strain, flow cytometry fluorescence, 3 h; at 10 µM; stronger effect = lower value
# [2] = modulators of MEP2-GFP levels in yeast, primary screen, S. cerevisiae, multiplex flow cytometry (AID 1867;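 active = GFP response, as percent of the DMSO control, above the screen-wide mean plus 3 SD, about 139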;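 note: median GFP channel fluorescence of barcode-gated MEP2-GFP cells measured by flow cytometry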); settings: S. cerevisiae MEP2-GFP strain, 3 h, at 10 µM, stronger effect = higher value
# [3] = modulators of CIT2-GFP expression in yeast, primary screen, S. cerevisiae, GFP fusion, multiplex flow cytometry (AID 1870;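 active = percent response above a set limit, the screen-wide mean plus 3 SD, cut at about 130% in these data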;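 note: barcoded CIT2-GFP strain pooled with four other GFP strains with rapamycin as positive control; median GFP fluorescence per well over plate mean of DMSO wells so 100% = DMSO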); settings: 3 h, at 10 µM, stronger effect = higher value
# [4] = modulators of LAP4-GFP expression in yeast, primary screen, S. cerevisiae, multiplex flow cytometry (AID 1873;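 active = GFP signal, as percent of the solvent control, above the screen mean plus 3 SD, about 149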); settings: 3 h, at 10 µM, stronger effect = higher value
# [5] = inhibitors of CD8+ T cell-vesicle binding, pilot screen, LFA-1/ICAM-1 modulator project, MLPCN validation set, flow cytometry (AID 2523;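 active = response below a set limit, under 55% cells CD8-positive and vesicle-bound, and CD8 cells' 90th-percentile brightness under 279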;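 for vesicle binding response: mean PE anti-B7-1 fluorescence of CD8+ cells relative to row control; 100% = QL9-loaded vesicles with DMSO vehicle in the same plate row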); settings: 2C mouse CD8+ T cells, at 7 µM, stronger effect = lower value; double positive events: measured here: CD8+/vesicle+ event percentage
# [6] = biological target: Integrin beta-1 (Homo sapiens) + Integrin alpha-4 (Homo sapiens) (UniProt P13612+P05556); experiment: inhibition of HUTS-21 binding to VLA-4, pilot screen, VLA-4 allosteric modulator project, U937 cells, HUTS-21 mAb, flow cytometry, validation set (AID 2674;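 active = inhibition above 50%, about 3 SD of the validation set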;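 note: antibody binding induced by the VLA-4 ligand LDV present at three times its Kd; 0% = LDV ligand with antibody and no compound and 100% = antibody without LDV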); settings: HUTS-21 LIBS mAb binding, at 6.7 µM, stronger effect = higher value
# [7] = superoxide lowering in aged yeast cells, pilot screen, validation compound set (AID 2706;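 active = superoxide response below 65% of plate, a cut near 3 SD across the whole screen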;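 note: yeast exposed to compound for one week at 30 degrees C before staining; 100% = mean of all compound wells on the same plate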); settings: S. cerevisiae aging, superoxide DHE fluorescence; at 10 µM; stronger effect = lower value
# [8] = biological target: Beta-adrenergic receptor kinase 1 (Homo sapiens) (UniProt P25098); experiment: GRK2 binders displacing RNA aptamer, biochemical, validation, human GRK2, bead flow cytometry (AID 488806;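 active = aptamer binding inhibition above 30%, about 3 SD of noise from non-fluorescent compounds; inactive = inhibition at or below 30%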); settings: bead-bound GRK2, FAM-aptamer displacement, at 10 µM, stronger effect = higher value
# [9] = biological target: AP-2 complex subunit beta (Homo sapiens) (UniProt P63010); experiment: inhibitors of arrestin peptide binding to AP2, pilot screen, biochemical, validation set, GST-AP2 beads, flow cytometry (AID 504541;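 active = inhibition above 54%, about 3 SD of non-fluorescent compounds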;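 note: AP2 carries R879A mutation and is captured from E. coli lysate; bead-bound FITC arrestin peptide fluorescence measuring arrestin peptide binding to AP2; 0% = DMSO wells and 100% = excess unlabeled arrestin peptide control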); settings: FITC arrestin peptide, at 10 µM, stronger effect = higher value
# [10] = yeast V-ATPase proton transport modulators, S. cerevisiae, pHLuorin, HTS validation (AID 504600; in the data active = response above about 15%;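 note: plate controls were DMSO for no effect and reference compound for full effect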); settings: S. cerevisiae pHLuorin cytosolic pH, at 10 µM, stronger effect = higher value
# [11] = tested on: anti-desmoglein-3 scFv antibody binding to human DSG3; experiment: inhibitors of anti-DSG3 scFv binding to DSG3, pilot screen, biochemical, validation compound set, bead-based, flow cytometry (AID 588368;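 active = binding below the plate cutoff, the plate median minus 3 SD, with a reading above zero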;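 note: signal is the median channel fluorescence of bead-bound GFP antibody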); settings: Protein G beads, DSG3-Fc, scFv-GFP binding, at 10 µM, stronger effect = lower value
# [12] = tested on: Botulinum neurotoxin type F light chain protease (Clostridium botulinum); experiment: Botulinum neurotoxin type F light chain protease inhibition, multiplex microsphere flow cytometry, validation set (AID 588459); settings: multiplex microsphere protease substrate cleavage assay, at 10 µM, stronger effect = higher value
# [13] = biological target: Botulinum neurotoxin type A (Clostridium botulinum) (UniProt P0DPI0); experiment: BoNT/A light chain protease inhibitors, biochemical, multiplex microsphere flow cytometry, validation set (AID 588460); settings: at 10 µM, stronger effect = higher value
# [14] = biological target: Lethal factor (Bacillus anthracis) (UniProt P15917); experiment: Lethal factor protease inhibitors, Bacillus anthracis, multiplex microsphere cleavage assay, validation set (AID 588461); settings: flow cytometry, at 10 µM, stronger effect = higher value
# [15] = inhibitors of fungal efflux pumps CDR1, CDR2, MDR1, pilot screen, validation compound set, multiplex, phenotypic (AID 588506;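 active = efflux inhibition above 0.42, the validation set average plus 4 SD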;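 note: Nile Red retained in cells so higher fluorescence means more efflux inhibition; 0 = negative control wells and 1 = enniatin B 25 µM full block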); settings: S. cerevisiae pump-expressing triplex, Nile Red efflux flow cytometry; at 10 µM; stronger effect = higher value
# [16] = biological target: ATP-binding cassette sub-family B member 6 (Homo sapiens) (UniProt Q9NP58); experiment: ABCB6 transporter inhibitors, pilot screen, K562-ABCB6 cells, flow cytometry, validation set (AID 588550;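 active = inhibition above the screen-wide mean plus 3 SD, about 51%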;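 note: 0% = DMSO wells and 100% = benzethonium chloride 70 µM positive control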); settings: K562-ABCB6 porphyrin accumulation, 1 h, at 10 µM, stronger effect = higher value
# [17] = promoters of myeloid differentiation in arrested cells, primary screen, cell-based, GFP/MAC1 double positive, flow cytometry, validation set (AID 588685;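 active = differentiation response of at least 50%, scaled between solvent and reference control, from cells with both markers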;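 note: compound exposure lasts four days before antibody staining and flow analysis; 0% = DMSO wells and 100% = 5 µM fulvestrant positive control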); settings: ER-HoxA9 marrow cells, stronger effect = higher value
# [18] = RPL19A-GFP modulators, yeast TOR pathway, confirmation, cell-based, S. cerevisiae, flow cytometry, cherry picks, mother/daughter gates (AID 2270;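 active = GFP response below 50% of the DMSO control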); settings: S. cerevisiae RPL19A-GFP strain, 3 h, at 10 µM, stronger effect = lower value, 100 = same GFP as DMSO wells
# [19] = LAP4-GFP expression modulators in yeast, confirmation, cell-based, cherry picks, flow cytometry, mother/daughter gates (AID 2271;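 active = GFP response above 150% of the DMSO control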;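 note: ratio of sample to DMSO plate mean so 100% equals DMSO level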); settings: S. cerevisiae LAP4-GFP strain, 3 h, at 10 µM, stronger effect = higher value
# [20] = modulators of CIT2-GFP expression in yeast, confirmation, S. cerevisiae, GFP fusion, cherry picks, mother/daughter gates (AID 2274;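 active = GFP response above 150% of the DMSO level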); settings: S. cerevisiae CIT2-GFP strain, flow cytometry, 3 h, at 10 µM, stronger effect = higher value
# [21] = measured here: daughter cell gate
# [22] = measured here: mother cell gate
# [23] = measured here: daughter cell gate response
# [24] = measured here: mother cell gate response
structure (smiles),measurement,setting,value
Fc1ccc(C(OCCN2CCCC2)c2ccc(Br)cc2)cc1 (stereo unspecified),percent of DMSO control GFP,[1],98.8% (inactive)
same,GFP response vs DMSO,[2],98.5% (inactive)
same,percent response of DMSO control,[3],93.9% (inactive)
same,GFP response vs DMSO,[4],109% (inactive)
same,double positive events,[5],69.4%
same,vesicle binding response,[5],310% (inactive)
same,inhibition,[6],-4.52% (inactive)
same,superoxide response (% of plate),[7],94.6% (inactive)
same,aptamer binding inhibition,[8],-9% (inactive)
same,inhibition,[9],-3.21% (inactive)
same,response,[10],0.75% (inactive)
same,binding (% of control),[11],103% (inactive)
same,inhibition,[12],5.6% (inactive)
same,inhibition,[13],-0.6% (inactive)
same,inhibition,[14],3% (inactive)
same,efflux inhibition (fraction of control),[15],0.84 (active)
same,inhibition,[16],7% (inactive)
same,differentiation response,[17],16.8% (inactive)
Cc1cc(C=C2C(=O)N(C)C(=S)N(C)C2=O)c(C)n1-c1ccncc1,GFP response vs DMSO,[18],92.8% (inactive)
same,GFP response vs DMSO,[18]; [21],91.1%
same,GFP response vs DMSO,[18]; [22],88.6%
same,GFP response relative to DMSO,[19],114% (inactive)
same,GFP response relative to DMSO,[19]; [23],108%
same,GFP response relative to DMSO,[19]; [24],117%
same,"GFP response, % of DMSO",[20],69.1% (inactive)
same,"GFP response, % of DMSO",[20]; [21],70.3%
same,"GFP response, % of DMSO",[20]; [22],64.4%
Cc1ccc(/C=C2\C(=O)NC(=O)N(CC3CCCO3)C2=O)s1 (stereo unspecified),GFP response vs DMSO,[18],92.7% (inactive)
same,GFP response vs DMSO,[18]; [21],95.9%
same,GFP response vs DMSO,[18]; [22],94.8%
same,GFP response relative to DMSO,[19],102% (inactive)
same,GFP response relative to DMSO,[19]; [23],102%
same,GFP response relative to DMSO,[19]; [24],104%
same,"GFP response, % of DMSO",[20],82.6% (inactive)
same,"GFP response, % of DMSO",[20]; [21],86.2%
same,"GFP response, % of DMSO",[20]; [22],79.5%
O=C(O)c1nn(Cc2ccc(Cl)cc2Cl)c2ccccc12,GFP response vs DMSO,[18],101% (inactive)
same,GFP response vs DMSO,[18]; [21],98.7%
same,GFP response vs DMSO,[18]; [22],104%
same,GFP response relative to DMSO,[19],103% (inactive)
same,GFP response relative to DMSO,[19]; [23],100%
same,GFP response relative to DMSO,[19]; [24],102%
same,"GFP response, % of DMSO",[20],93.9% (inactive)
same,"GFP response, % of DMSO",[20]; [21],91.5%
same,"GFP response, % of DMSO",[20]; [22],94.4%
Cc1ccc(N2C(=O)NC(=O)/C(=C\c3cn(CC(=O)O)c4ccccc34)C2=O)cc1,GFP response vs DMSO,[18],100% (inactive)
same,GFP response vs DMSO,[18]; [21],100%
same,GFP response vs DMSO,[18]; [22],101%
same,GFP response relative to DMSO,[19],102% (inactive)
same,GFP response relative to DMSO,[19]; [23],102%
same,GFP response relative to DMSO,[19]; [24],104%
same,"GFP response, % of DMSO",[20],96.5% (inactive)
same,"GFP response, % of DMSO",[20]; [21],94.8%
same,"GFP response, % of DMSO",[20]; [22],96.6%
CCN1CC2(COC(=O)c3ccccc3N)CCC(OC)C34C5CC6C(OC)CC(O)(C5C6OC)C(O)(C(OC)C23)C14 (stereo unspecified),percent of DMSO control GFP,[1],91.1% (inactive)
same,GFP response vs DMSO,[2],120% (inactive)
same,percent response of DMSO control,[3],96.6% (inactive)
same,GFP response vs DMSO,[4],86.4% (inactive)
same,double positive events,[5],68.8%
same,vesicle binding response,[5],247% (inactive)
same,inhibition,[6],5.49% (inactive)
same,superoxide response (% of plate),[7],99.8% (inactive)
same,aptamer binding inhibition,[8],2% (inactive)
same,inhibition,[9],4.65% (inactive)
same,response,[10],5.45% (inactive)
same,binding (% of control),[11],101% (inactive)
same,inhibition,[12],1.9% (inactive)
same,inhibition,[13],0.1% (inactive)
same,inhibition,[14],-9.8% (inactive)
same,efflux inhibition (fraction of control),[15],-0.42 (inactive)
same,inhibition,[16],8% (inactive)
same,differentiation response,[17],9.83% (inactive)
O=C1NC(=O)N(c2ccccc2)C(=O)/C1=C\c1ccc([N+](=O)[O-])o1,GFP response vs DMSO,[18],98.7% (inactive)
same,GFP response vs DMSO,[18]; [21],99.8%
same,GFP response vs DMSO,[18]; [22],98%
same,GFP response relative to DMSO,[19],101% (inactive)
same,GFP response relative to DMSO,[19]; [23],101%
same,GFP response relative to DMSO,[19]; [24],102%
same,"GFP response, % of DMSO",[20],103% (inactive)
same,"GFP response, % of DMSO",[20]; [21],105%
same,"GFP response, % of DMSO",[20]; [22],104%
